Inconclusive results are not listed. Calls of active or inactive are those of the source. Calls follow the shape of the dose curve; as a rule, active = well fitted curve in the direction sought with a large enough effect; inconclusive = small, poorly fitted or top-dose-only effect, or another doubt; inactive = no such curve, though single readings can be large or run the other way.
Molecular target: Metallo-beta-lactamase type 2 (Klebsiella pneumoniae) (UniProt C7C422)
Assay: qHTS to identify inhibitors of the New Delhi Metallo-beta-lactamase (NDM): assay validation screen against the NCATS LOPAC Collection (AID 1794843);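 also: nitrocefin turnover by NDM-1 measured as 485 nm absorbance at plateau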
Details: NDM-1 enzyme, nitrocefin hydrolysis, absorbance 485 nm; series mostly up to 38.4 µM
Excerpt: Assay Submitter (PI): James Inglese Ph.D., Patricia Dranchak Ph.D., Mahesh Aitha Ph.D.
Assay Development and Screening Technology Laboratory (ADST)
National Center for Advancing Translational Sciences (NCATS), Rockville, MD
National Institute of Health (NIH), Bethesda, Maryland
The metallo-beta-lactamases (MBL) are a main antibiotic resistance mechanism evolved by bacteria. There is an urgent clinical need for MBL inhibitors to mitigate this growing threat. To support a machine-based learning study, qHTS has been used to experimentally test inhibitors identified by prediction tools.
PROTOCOL TABLE (as described by Inglese et al., 2007)
SEQUENCE No. (e.g., 1, 2, 3, etc.); […] (e.g., enzyme, Incubation, Reagent, etc.); VALUE; DESCRIPTION
1; NDM-1; 4 uL of 3 nM enzyme in 50 mM HEPES (pH 7.0), 1 uM Zn2SO4, 0.01% Tween20; Use BioRaptr to dispense into Aurora black, clear bottom low base 1536-well plates
2; Compounds; 23 nL; Use Pin Tool (Wako) to transfer DMSO control and library compounds in DMSO
4; Reagent; 2 uL of 50 uM nitrocefin
6; Detector; Absorbance at 485 nm (bandwidth = 5 nm, 25 flashes/well) on Tecan Infinity
NOTES (numbers refer to sequence above)
1; Column 1 of each plate received assay buffer without enzyme and columns 2-48 received enzyme for a final assay concentration of 2 nM.
2; Control plate contained DMSO in columns 1, 2, 3, and 4.
3; Compound interaction with enzyme.
5; Substrate interaction with enzyme, plateau phase of kinetics.
6; Default reader settings were applied for absorbance read at 485 nm, bandwidth = 5 nm, 25 flashes/well.
Inglese J, Shamu CE, Guy RK. 2007. Reporting data from high-throughput screening of small-molecule libraries. Nat Chem Biol. doi:10.1038/nchembio0807-438
Yasgar A, Shinn P, Jadhav A, Auld D, Michael S, Zheng W, Austin CP, Inglese J, Simeonov A. 2008. Compound Management for Quantitative High-Throughput Screening. J Lab Autom 13:79 - 89. doi:10.1016/j.jala.2007.12.004

Metallo-beta-lactamase type 2 (Klebsiella pneumoniae), sequence (C7C422 whole entry, looked up): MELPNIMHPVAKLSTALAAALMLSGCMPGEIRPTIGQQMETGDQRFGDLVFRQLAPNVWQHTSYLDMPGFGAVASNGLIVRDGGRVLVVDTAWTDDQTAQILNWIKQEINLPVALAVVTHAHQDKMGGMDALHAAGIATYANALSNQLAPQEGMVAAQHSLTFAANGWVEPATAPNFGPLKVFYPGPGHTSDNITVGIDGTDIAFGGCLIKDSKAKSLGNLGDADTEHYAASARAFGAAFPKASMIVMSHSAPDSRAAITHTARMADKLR

Compound | outcome
Cc1cnc(NC(=O)C2=C(O)c3ccccc3S(=O)(=O)N2C)s1 | inactive
O=C1CCC(N2C(=O)c3ccccc3C2=O)C(=O)N1 (stereo not given) | inactive
O=c1n(CCCN2CCN(c3cccc(Cl)c3)CC2)nc2ccccn12 | inactive
OC(CCN1CCCCC1)(c1ccccc1)C1CC2C=CC1C2 (stereo not given) | inactive
CNC[C@H](O)c1cccc(O)c1 | inactive
Cc1oncc1C(=O)Nc1ccc(C(F)(F)F)cc1 | inactive
O=C(O)CCc1ccc(NCc2cccc(Oc3ccccc3)c2)cc1 | inactive
CS(=O)(=O)c1cccc(CNc2nc(Nc3ccc4c(c3)CCC(=O)N4)ncc2C(F)(F)F)c1 | inactive
C[C@]12CCC(=O)C=C1CC[C@@H]1[C@@H]2[C@@H](O)C[C@@]2(C)[C@H]1CC[C@]2(O)C(=O)CO | inactive
N=c1nc(N2CCCCC2)cc(N)n1O | inactive
CCCC(CCC)C(=O)O | inactive
Cc1ccc(N(CC2=NCCN2)c2cccc(O)c2)cc1 | inactive
CC(=O)Oc1ccccc1C(=O)O | inactive
OC(CN1CCC(Cc2ccc(F)cc2)CC1)c1ccc(Cl)cc1 (stereo not given) | inactive
NC(=O)c1cnccn1 | inactive
Nc1ccc(S(=O)(=O)Nc2ccnn2-c2ccccc2)cc1 | inactive
O=NN(CCCl)C(=O)NCCCl | inactive
CC(C[N+](C)(C)C)OC(N)=O (stereo not given) | inactive
Cc1cccc(-c2[nH]c(C(C)(C)C)nc2-c2ccc3nccnc3c2)n1 | inactive
CCc1cncnc1N1CCN(Cc2nc3ccc(C(F)(F)F)cc3[nH]2)CC1 | inactive

Compound | outcome
NC(N)=NC(=O)c1nc(Cl)c(N)nc1N | inactive
O=c1[nH]cnc2[nH]ncc12 | inactive
CCC(C)N(C)C(=O)c1cc2ccccc2c(-c2ccccc2Cl)n1 (stereo not given) | inactive
Nc1nc2ccc(OC(F)(F)F)cc2s1 | inactive
Cc1[nH]c(=O)c(C#N)cc1-c1ccncc1 | inactive
CCOC(=O)N1CCC(=C2c3ccc(Cl)cc3CCc3cccnc32)CC1 | inactive
Cn1cnc([N+](=O)[O-])c1Sc1ncnc2nc[nH]c12 | inactive
CCn1cc(C(=O)O)c(=O)c2cc(F)c(N3CCNC(C)C3)c(F)c21 (stereo not given) | inactive
CC(C)(C)NCC(O)c1ccc(O)c(CO)c1 (stereo not given) | inactive
Cc1cn[nH]c1 | inactive
Nc1nc2c(ncn2COCCO)c(=O)[nH]1 | inactive
O=C1CCc2cc(OCCCCc3nnnn3C3CCCCC3)ccc2N1 | inactive
CN1CCN(CCCN2c3ccccc3Sc3ccc(C(F)(F)F)cc32)CC1 | inactive
NS(=O)(=O)c1cc2c(cc1Cl)NC=NS2(=O)=O | inactive
NNCCc1ccccc1 | inactive
CC(C)(Sc1ccc(CCN(CCCCC2CCCCC2)C(=O)NC2CCCCC2)cc1)C(=O)O | inactive
Cc1[nH]c(=O)c(C#N)cc1-c1ccc2nccn2c1 | inactive
c1ccc([C@H]2CN3CCSC3=N2)cc1 | inactive
CCOC(=O)C1=C[C@]2(CC)CCCN3CCc4c(n1c1ccccc41)[C@@H]32 | inactive
NCCc1ccc(O)c(O)c1 | inactive

From PubChem BioAssay (NCATS)
